The record followed here is PubChem BioAssay (NCI).

SMILES strings stand for the structures. This is part of a sample that, as a whole, favours compounds with a hit. Of some 83,000 tested, about 20% had one in any assay.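 Note: values are percent growth. 100 is the growth of untreated cells, values between 100 and 0 indicate rising inhibition; between -100 and 0 indicates cell death.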 Values without a mark were called inactive. Calls of active or inactive are those of the source. Rule for the calls: active = growth percent below 10; inactive = the rest.

For this experiment, the system named is CAKI-1 renal. In words: NCI-60 one-dose screen, 48 h (100 = growth as untreated, 0 = no growth, -100 = all killed). The following applies: 10 µM unless noted.
Turning to `COC(=O)[C@]12CC[C@@H](C)[C@H](C)[C@@H]1C1=CC[C@@H]3[C@@]4(C)C(C=O)=C[C@@](C)(COC(=O)c5ccco5)[C@@H]4C(=O)C[C@@]3(C)[C@]1(C)CC2`, the growth was 38.8%.
As for `COc1cccc(C(=O)NCCNc2cc(-c3cn(-c4ccccc4)nc3-c3cccc(OC)c3)ccn2)c1`, the figure is 69.2%; as for `O=C(O)C1CCC(=O)N1C(=O)OCc1ccccc1` (configuration not stated), 83.4%.
As to `Cc1cc(NCc2cc(Nc3ccnc4cc(Cl)ccc34)ccc2F)nc(N2CCCC2)n1`, the growth is 71.5%.
As for `COC(=O)[C@]12CC[C@@H](C)[C@H](C)[C@@H]1C1=CC[C@@H]3[C@@]4(C)C(C=O)=C[C@@](C)(COC(=O)c5ccco5)C4=CC[C@@]3(C)[C@]1(C)CC2`, the figure is 14.3%; as for `CC(CCc1ccc(Cl)c(Cl)c1)NCc1ccc(C(C)(C)C)cc1` (configuration not stated), 85.9%; as for `Cc1ccc2nc3ccccc3c(NCc3ccccc3)c2c1`, 35.5%.
As for `COc1cc(-c2nc(N3CCN(C)CC3)c3ccccc3n2)cc(OC)c1OC`, the figure is 50.3%; as for `CCn1c(C)nc2cc(C(N)=O)ccc21`, 143%; as for `CN(C)CC1C(=O)O[C@H]2[C@H]1CC/C(COC(=O)c1cc3ccccc3[nH]1)=C\CC[C@@]1(C)O[C@@H]21` (some centres not stated), -14.4% (active).
As for `CN1CCN(CCCOc2ccc3nc(Nc4ccc(F)c(F)c4)ccc3c2)CC1`, the figure is 73.3%.
Turning to `COc1cccc(-c2nn(-c3ccccc3)cc2-c2ccnc(NCCCNC(=O)c3cccc(C(F)(F)F)c3)c2)c1`, the growth was 51.4%.
